Source: PubChem
Sampled rows, rich in hits. Any-hit rate of the full collection: about 4.2%.
hgDAF12 agonist = agonists of H. glycines DAF-12 nuclear receptor; HEK293 GAL4-hgDAF12 UAS-luciferase reporter, agonist luminescence; normalized to butyrate control; activation, % at 6.8 µM; 1.8% of 370,000 active;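 active = activation above a cutoff set at the mean of all screened compounds plus 3 SD, cut at about 10% in these data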;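 note: 0% = DMSO wells and 100% = sodium butyrate wells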
hcDAF12 agonist = activators of H. contortus DAF-12 nuclear receptor; HEK293 hcDAF-12 lit1-tk-luc reporter, luminescence; 0% DMSO, 100% Δ7-dafachronic acid; activation, % at 6.8 µM; 1.4% of 370,000 active; AID 652067;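 active = activation above the mean of all tested compounds plus 3 SD, cut at about 5.5% in these data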;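 note: 100% = response to 3 µM Δ7-dafachronic acid high control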
ssDAF-12 act = activators of S. stercoralis DAF-12 nuclear receptor. 1% of 370,000 active. HEK293 ssDAF-12/GRIP1 lit1-tk-luc reporter, luminescence; % of 3 µM dafachronic acid response. activation, % at 6.8 µM;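 active = activation above the mean over all tested compounds plus 3 SD, cut at about 0.9% in these data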;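 note: 0% = DMSO-only wells and 100% = 3 µM delta7-dafachronic acid wells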
Wnt bcat act = activates Wnt/beta-catenin signaling in a reporter cell assay; activator, plate reader; activation, % at 9.35 µM; 1.2% of 300,000 active; in the data active = activation above about 30%, passing the limit was not always enough;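 note: 0% = neutral control wells and 100% = positive control wells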
DAX1 inh = blocks DAX1 repression of SF-1 activated StAR promoter; 1.1% of 370,000 active; HEK293T StAR-luciferase reporter, SF-1/DAX-1 repression relief; AID 652010; inhibition, % at 6.8 µM;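 active = inhibition above the mean over all tested compounds plus 3 SD, cut at about 3.6% in these data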;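 note: 0% = DAX-1 cells with DMSO and 100% = cells lacking DAX-1 with DMSO; higher inhibition means more luminescence from relief of DAX-1 repression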
esBAF inh = blocks esBAF chromatin remodeling in mouse ES cells; Bmi1-luciferase knock-in reporter, 24 h; 100% = twice the neutral-well signal; reporter increase, % at 12.5 µM; 2% of 350,000 active; AID 602393; in the data active = activation above about 40%;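 note: 0% = median of the plate's neutral control wells and 100% = double that signal; a rise in the Bmi1 reporter signal indicates esBAF inhibition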
LXRb hcDAF ctr = counter-screen for hcDAF-12 agonists: agonists of human LXR-beta | 3,400 tested, under 10 active | AID 743027 | HEK293 Gal4-LXR tk-luc reporter, luminescence, 24 h; normalized: DMSO 0%, positive control 100% | shares compounds with hcDAF12 agonist | activation, % at 6.8 µM;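 active = mean percent activation of the reporter above a cutoff set as the average over tested compounds plus their standard deviation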
Target sequence (P55055 whole entry, looked up, the tested form may be a part): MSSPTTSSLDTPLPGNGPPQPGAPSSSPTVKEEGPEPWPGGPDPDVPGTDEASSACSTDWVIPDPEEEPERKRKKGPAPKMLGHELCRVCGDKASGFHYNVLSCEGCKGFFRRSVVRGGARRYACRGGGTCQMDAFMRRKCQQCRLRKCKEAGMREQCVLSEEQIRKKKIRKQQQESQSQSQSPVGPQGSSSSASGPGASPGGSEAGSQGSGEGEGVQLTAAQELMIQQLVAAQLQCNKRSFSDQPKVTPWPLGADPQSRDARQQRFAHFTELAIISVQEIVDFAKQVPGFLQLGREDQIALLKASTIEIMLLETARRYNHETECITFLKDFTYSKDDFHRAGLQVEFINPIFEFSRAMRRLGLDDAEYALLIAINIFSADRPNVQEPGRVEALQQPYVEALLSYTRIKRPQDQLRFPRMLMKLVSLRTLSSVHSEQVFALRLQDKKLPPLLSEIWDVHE
hcDAF12 ag = confirmation of H. contortus DAF-12 agonists; activation, % at 6.8 µM; AID 743032; shares compounds with hcDAF12 agonist; HEK293 hcDAF-12 lit1-tk-luc reporter, luminescence; % of Δ7-dafachronic acid response; 61% of 3,400 active;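 active = mean activation across triplicate tests above the threshold derived from the earlier primary screen, cut at about 5.5% in these data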;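 note: 0% = DMSO only wells and 100% = 3 µM Δ7-dafachronic acid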
* marks the source's active call; other numbers are inactive results; u = inconclusive; x = not tested or not shown.

SMILES	hgDAF12 agonist	hcDAF12 agonist	ssDAF-12 act	Wnt bcat act	DAX1 inh	esBAF inh	LXRb hcDAF ctr	hcDAF12 ag
Clc1cccc(-c2nc(-c3ccccn3)no2)c1	4	9.7*	0	-19	1	x	1	12*
CCCN(C)C[C@@H]1Oc2cc(C#Cc3cccc(OC)c3)ccc2S(=O)(=O)N([C@@H](C)CO)C[C@@H]1C	x	x	x	x	x	-1	x	x
O=C(COC(=O)c1cccc(Cl)c1Cl)NCCN1C(=O)CSC1=O	1	9.0*	1	-2	0	x	0	1
C[C@H]1CN([C@@H](C)CO)S(=O)(=O)c2ccc(-c3cccc(C#N)c3)cc2O[C@H]1CN(C)C(=O)c1cccnc1	x	x	x	x	x	-2	x	x
CNC[C@@H]1Oc2ccc(NC(=O)Nc3ccc4c(c3)OCO4)cc2C(=O)N([C@@H](C)CO)C[C@H]1C	x	x	x	x	x	-8	x	x
COc1cc(N)c(Cl)cc1NC(=O)c1ccccc1	3	0	-1	x	1	-2	x	x
COc1cccc2sc(Nc3nnc(-c4ccc(F)cc4)o3)nc12	4	7.8*	0	-7	-1	23	0	4
O=C(Nc1ccc(OC(F)(F)F)cc1)c1ccc2ccccc2n1	9	7.8*	1	4	1	x	0	7.7*
CCn1c(C)cc(C(=O)CN2C(=O)c3ccccc3S2(=O)=O)c1C	-10	-4	-2	1	-4	-77	x	x
CC1CCCC(=NNc2ccc3ccccc3n2)C1 (stereo unspecified)	3	6.7*	0	-1	1	x	0	3
O=C(COC(=O)COc1ccccc1[N+](=O)[O-])Nc1ccc2c(c1)OCO2	-2	1	-1	2	0	2	x	x
Cc1ccc(C(=O)O)c(C(=O)Nc2nc3ccccc3s2)c1	3	3	0	0	1	x	x	x
O=C/C(=C\Nc1ccccn1)c1nc2cc(Cl)ccc2o1	2	6.8*	0.9*	-6	1	47*	0	4
Cc1noc(C)c1S(=O)(=O)N(C)C[C@H]1OCCCC[C@@H](C)Oc2ccc(NC(=O)c3ccccc3)cc2C(=O)N([C@@H](C)CO)C[C@@H]1C	x	x	x	x	x	-1	x	x
CCc1c(C)nc(SCC(=O)c2cccs2)c(C#N)c1C	6	8.2*	1	x	2	54*	1	8.7*
O=C(CCl)N1CCCC1c1ccc2c(c1)OCCO2 (stereo unspecified)	-4	1	-1	-1	-1	u	x	x
Fc1cccc(Cc2c(-c3cccc(Br)c3)nc3c(Cl)cc(C(F)(F)F)cn23)c1	1	6.6*	0	-1	0	13	0	1
CCC(=O)N(C)C[C@H]1Oc2ncc(-c3ccccc3C)cc2C(=O)N([C@H](C)CO)C[C@H]1C	x	x	x	x	x	-4	x	x
CN1C(=O)c2cc(NS(=O)(=O)c3ccc(F)cc3)ccc2OC[C@@H]2O[C@@H](CC(=O)NCC(F)(F)F)CC[C@@H]21	x	x	x	x	x	3	x	x
O=C(Nc1ccc2c(c1)OCO2)C1COc2ccccc2O1 (stereo unspecified)	8	4	0	29	1	x	x	x
Cc1cccc(SCC(=O)Nc2ccc3c(c2)OCCO3)c1	5	7.1*	0	22	1	8	1	5.8*
Nc1ccc(-c2cnc3ccccc3n2)cc1	11*	7.1*	0	u	2	-64	2	7.5*
CCOC(=O)NC(=O)C(=CNc1cccc(C)c1)C(=O)NC(=O)OCC	-2	-1	-2	-1	0	x	x	x
CC(C)(C)NC(=O)C(c1ccc(O)cc1)N(Cc1ccco1)C(=O)Cn1nnc(-c2cccs2)n1 (stereo unspecified)	-2	8.2*	-1	-4	0	0	0	0
